# Experiment: binders of probe aFST on microarray, primary screen, stem cell growth factor project, biochemical, small-molecule microarray, fluorescence 635/667 (AID 1086);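 further: score merges 667 nm fluorescence with signal-to-noise of each printed compound spot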
# Conditions: higher = more signal
row,Compound,composite z-score
1,CCCCC(=C=CC[C@H](O)c1cccc(OCCO)c1)C[C@H](O)COCc1ccccc1,-0.11
2,COC(=O)c1ccc(OC)c(/C=C\CC(CCc2ccccc2)OC(=O)c2ccncc2)c1 (centres undefined),-0.432
3,COc1ccc([Si](C)(C)[C@H]2[C@H](CC(=O)N3CCC[C@H]3CO)O[C@@]3(C(=O)N(Cc4ccc(N5C(=O)c6cccc7cccc5c67)cc4)c4ccccc43)[C@@H]2C)cc1,0.361
4,COc1cc(NN2C(C(O)c3ccc(I)cc3)C=CC3C(=O)N(C)C(=O)C32)cc(OC)c1OC (centres undefined),-0.0647
5,C=CCC(OC(C)=O)[C@@H]1[C@@H](N(Cc2ccc(-c3ccccc3)cc2)C(=O)c2cccc3ccccc23)c2cc(OCCCO)ccc2N1C(=O)c1ccc2ccccc2n1 (some centres undefined),0.294
6,C=CCC(OC(C)=O)[C@@H]1[C@@H](N(Cc2cccc3ccccc23)C(=O)Cc2ccc(F)cc2)c2cc(OCCCO)ccc2N1C(=O)Cc1ccc(OC)cc1 (some centres undefined),0.0417
7,O=C1O[C@H](c2ccccc2)[C@H](c2ccccc2)N2[C@H]1[C@@H](C(=O)N1CCN(c3ncccn3)CC1)[C@]1(C(=O)Nc3ccc(C#CCCO)cc31)[C@H]2c1ccccc1OCCO,0.312
8,COC(=O)[C@@]1(Cc2ccccc2)[C@H]2c3cc(C(=O)N4CCCC4)n(CCO)c3C[C@H]2CN1C(=O)c1ccccc1,2.6
9,COCCCNC(=O)[C@@]1(Cc2ccccc2I)c2ccccc2C(=O)N(Cc2ccccc2Cl)[C@H]1c1ccc(CO)cc1,-0.211

# Experiment: binders of probe aHhip on microarray, primary screen, stem cell growth factor project, biochemical, small-molecule microarray, fluorescence 635/667 (AID 1087);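 further: score merges spot fluorescence at 667nm with spot signal to noise ratio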
# Conditions: higher = more signal
row,Compound,composite z-score
1,COC(=O)[C@@]1(Cc2ccc(OC)cc2)[C@H]2c3cc(C(=O)N(C)C)n(Cc4cc(C)n(C)n4)c3C[C@H]2CN1C(=O)c1ccccc1,0.309
2,O=C(NCc1ccccc1)[C@]1(Cc2ccccc2)N=C(c2ccc(OCCCO)cc2)O[C@@H]1c1ccccc1,0.0024
3,[N-]=[N+]=NCc1ccccc1[C@H]1OC(c2ccc(OCCCO)cc2)=N[C@@]1(Cc1ccccc1N=[N+]=[N-])C(=O)N1CCCCC1,-0.199
4,COCCOC(=O)N1C(=O)[C@@]2(c3ccccc31)[C@H](c1ccc(OCCO)cc1)N1[C@H](c3ccccc3)[C@H](c3ccccc3)OC(=O)[C@H]1[C@@H]2C(=O)NC[C@H](O)c1ccccc1,-0.0753
5,COc1ccc(C(=O)Nc2ccc3c(c2)[C@]2(O[C@@H](CCO)[C@H]([Si](C)(C)c4ccc(OC)cc4)[C@H]2C)C(=O)N3Cc2ccccc2)cc1,-0.0237
6,CN(C)C(=O)[C@]1(Cc2ccccc2N=[N+]=[N-])N=C(c2ccc(OCCCO)cc2)O[C@@H]1c1ccccc1CN=[N+]=[N-],-0.0994
7,COCCOC(=O)N1C(=O)[C@@]2(c3cc(C#Cc4ccc(OC)cc4)ccc31)[C@H](C(=O)N1CCc3cc(OC)c(OC)cc3C1)[C@H]1C(=O)O[C@H](c3ccccc3)[C@H](c3ccccc3)N1[C@@H]2c1ccc(O)cc1,-0.297
8,COc1ccc(C#Cc2ccc3c(c2)[C@]2(C(=O)N3)[C@H](C(N)=O)[C@H]3C(=O)O[C@H](c4ccccc4)[C@H](c4ccccc4)N3[C@@H]2c2ccc(O)cc2)cc1,-0.0581
9,COc1ccc([Si](C)(C)[C@@H]2[C@@H](CCO)O[C@]3(C(=O)N(Cc4ccccc4)c4ccc(N5C(=O)COc6ccccc65)cc43)[C@H]2C)cc1,-0.0994
10,CC(C)(C)OC(=O)CC[C@@]1(C(=O)N2CCCCC2)N=C(c2ccc(OCCCO)cc2)O[C@@H]1c1ccccc1CN=[N+]=[N-],0.0854
11,CC(C)C(CO)N1C(=O)[C@@H]2[C@H]3C(=O)OCC=C[C@H]3OC23C=CCN(CCN2CCOCC2)C(=O)[C@@H]13 (some centres undefined),-0.538
12,CN1C(=O)C2C=CC(C(O)c3cccc4ccccc34)N(NC(=O)OC(C)(C)C)C2C1=O (centres undefined),-0.0296
13,COCCOC(=O)N1C(=O)[C@@]2(c3cc(C#Cc4ccc(OC)cc4)ccc31)[C@H](C(=O)N1CCc3cc(OC)c(OC)cc3C1)[C@H]1C(=O)O[C@H](c3ccccc3)[C@H](c3ccccc3)N1[C@@H]2c1ccc(OCCO)cc1,0.0623
14,CCOC(=O)C1=CC[C@@H](c2ccccc2)N(S(=O)(=O)c2ccc(C)cc2)[C@H]1C=C(C)C,-0.199
15,C[N+](C)(C)CCCC[C@@H]1NC(=O)[C@H]2C[C@@H](C(=O)NCCCCCCN)[C@@H](c3cccc(OCCO)c3)N2C1=O,1.13
16,COC(=O)C(CC#Cc1ccc2c(c1)[C@]1(C(=O)N2)[C@H](c2ccc(O)cc2)N2[C@H](c3ccccc3)[C@H](c3ccccc3)OC(=O)[C@H]2[C@@H]1C(N)=O)C(=O)OC,-0.245
17,CCOc1cc(C(O)C2C=CC3C(=O)NC(=O)C3N2Nc2ccccn2)ccc1O (centres undefined),-0.132
18,C[N+](C)(C)CCCCCCNC(=O)[C@@H]1C[C@@H]2C(=O)NCC(=O)N2[C@@H]1c1cccc(OCCO)c1,-0.34

row,Compound,composite z-score
1,O=C1c2ccccc2C(=O)C2CC([C@H]3Oc4ccccc4S(=O)(=O)N4CCC[C@@H]34)=CCC12 (some centres undefined),0.21
2,CCCc1cc2c(n1Cc1ccc(OC)cc1)C(C)C1CN(C(=O)c3ccccc3)C(C)(C(=O)OC)C21 (centres undefined),-0.127
3,CC(=O)NCCCC[C@@H]1NC(=O)[C@@H]2C[C@H](C(=O)NCCCC[N+](C)(C)C)[C@H](c3cccc(OCCO)c3)N2C1=O,-0.0645
4,[N-]=[N+]=Nc1ccccc1[C@@H]1OC(c2ccc(OCCCO)cc2)=N[C@]1(CCS(=O)(=O)c1ccccc1)C(=O)NCc1ccccc1,-0.196
5,CN(C)CCCC[C@@H]1NC(=O)[C@H]2C[C@@H](C(=O)NCCCCCCNC(=O)CS)[C@@H](c3ccc(O)cc3)N2C1=O,-0.125
6,COC(=O)[C@@]1(Cc2ccc(OC)cc2)[C@H]2c3cc(C(=O)N4CCCC4)n(Cc4ccc(C)o4)c3C[C@H]2CN1C(=O)c1ccccc1,-0.116
7,O=C1N(Cc2ccccc2)c2ccccc2[C@H]2OC(c3ccc(OCCCO)cc3)=N[C@@]12CCS(=O)(=O)c1ccccc1,0.167
8,COCCCNC(=O)[C@]1(Cc2ccccc2)N=C(c2ccc(OCCCO)cc2)O[C@@H]1c1ccccc1N=[N+]=[N-],-0.0994
9,CCCCC(=C=CC[C@H](O)c1cccc(OCCO)c1)C[C@H](O)COCc1ccccc1,-0.28
10,COC(=O)c1ccc(OC)c(/C=C\CC(CCc2ccccc2)OC(=O)c2ccncc2)c1 (centres undefined),-0.146
11,COc1ccc([Si](C)(C)[C@H]2[C@H](CC(=O)N3CCC[C@H]3CO)O[C@@]3(C(=O)N(Cc4ccc(N5C(=O)c6cccc7cccc5c67)cc4)c4ccccc43)[C@@H]2C)cc1,-0.221
12,COc1cc(NN2C(C(O)c3ccc(I)cc3)C=CC3C(=O)N(C)C(=O)C32)cc(OC)c1OC (centres undefined),-0.0237
13,C=CCC(OC(C)=O)[C@@H]1[C@@H](N(Cc2ccc(-c3ccccc3)cc2)C(=O)c2cccc3ccccc23)c2cc(OCCCO)ccc2N1C(=O)c1ccc2ccccc2n1 (some centres undefined),0.0373
14,C=CCC(OC(C)=O)[C@@H]1[C@@H](N(Cc2cccc3ccccc23)C(=O)Cc2ccc(F)cc2)c2cc(OCCCO)ccc2N1C(=O)Cc1ccc(OC)cc1 (some centres undefined),-0.191
15,O=C1O[C@H](c2ccccc2)[C@H](c2ccccc2)N2[C@H]1[C@@H](C(=O)N1CCN(c3ncccn3)CC1)[C@]1(C(=O)Nc3ccc(C#CCCO)cc31)[C@H]2c1ccccc1OCCO,0.0219
16,COC(=O)[C@@]1(Cc2ccccc2)[C@H]2c3cc(C(=O)N4CCCC4)n(CCO)c3C[C@H]2CN1C(=O)c1ccccc1,0.216
17,COCCCNC(=O)[C@@]1(Cc2ccccc2I)c2ccccc2C(=O)N(Cc2ccccc2Cl)[C@H]1c1ccc(CO)cc1,-0.156
